About 7,900 targets were measured; listed, in parts, are those with a hit and a random draw of the rest. About 0.6% of all pairs of compound and target were hits. Unmarked numbers belong to inactive results.

Chain of UniProt Q96DM3 (Q96DM3 whole entry, looked up): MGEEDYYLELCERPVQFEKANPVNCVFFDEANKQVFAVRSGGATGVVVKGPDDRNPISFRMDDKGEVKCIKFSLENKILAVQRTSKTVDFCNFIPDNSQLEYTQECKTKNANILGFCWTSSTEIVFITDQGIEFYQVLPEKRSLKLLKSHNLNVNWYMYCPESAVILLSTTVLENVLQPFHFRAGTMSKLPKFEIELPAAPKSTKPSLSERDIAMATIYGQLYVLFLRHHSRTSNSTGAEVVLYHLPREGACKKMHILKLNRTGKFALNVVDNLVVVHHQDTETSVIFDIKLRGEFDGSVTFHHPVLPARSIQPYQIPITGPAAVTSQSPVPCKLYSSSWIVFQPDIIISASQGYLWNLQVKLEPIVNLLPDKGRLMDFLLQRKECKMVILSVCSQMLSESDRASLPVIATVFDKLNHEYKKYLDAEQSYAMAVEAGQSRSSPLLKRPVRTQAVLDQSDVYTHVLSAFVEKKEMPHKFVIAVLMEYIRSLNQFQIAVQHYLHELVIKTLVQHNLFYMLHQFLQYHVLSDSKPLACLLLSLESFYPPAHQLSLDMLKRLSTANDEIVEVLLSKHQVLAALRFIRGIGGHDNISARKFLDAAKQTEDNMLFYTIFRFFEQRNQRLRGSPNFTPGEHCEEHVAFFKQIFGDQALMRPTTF
Chain of UniProt Q9BVS4 (Q9BVS4 whole entry, looked up): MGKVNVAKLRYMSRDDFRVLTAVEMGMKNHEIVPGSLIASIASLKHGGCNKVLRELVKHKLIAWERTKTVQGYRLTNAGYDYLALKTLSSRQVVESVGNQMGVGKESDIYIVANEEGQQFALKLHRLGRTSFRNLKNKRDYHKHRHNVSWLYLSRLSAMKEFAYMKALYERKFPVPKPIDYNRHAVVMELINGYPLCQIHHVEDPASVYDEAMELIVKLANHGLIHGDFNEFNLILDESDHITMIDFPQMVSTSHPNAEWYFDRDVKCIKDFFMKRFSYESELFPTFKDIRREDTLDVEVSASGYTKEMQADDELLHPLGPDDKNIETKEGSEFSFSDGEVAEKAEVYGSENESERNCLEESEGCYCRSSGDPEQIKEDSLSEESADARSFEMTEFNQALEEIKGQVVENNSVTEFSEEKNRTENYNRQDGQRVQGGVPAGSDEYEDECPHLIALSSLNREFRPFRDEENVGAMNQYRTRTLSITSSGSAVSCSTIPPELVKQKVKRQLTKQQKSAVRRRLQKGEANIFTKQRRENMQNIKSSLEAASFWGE
Chain of UniProt Q9HB90 (Q9HB90 whole entry, looked up): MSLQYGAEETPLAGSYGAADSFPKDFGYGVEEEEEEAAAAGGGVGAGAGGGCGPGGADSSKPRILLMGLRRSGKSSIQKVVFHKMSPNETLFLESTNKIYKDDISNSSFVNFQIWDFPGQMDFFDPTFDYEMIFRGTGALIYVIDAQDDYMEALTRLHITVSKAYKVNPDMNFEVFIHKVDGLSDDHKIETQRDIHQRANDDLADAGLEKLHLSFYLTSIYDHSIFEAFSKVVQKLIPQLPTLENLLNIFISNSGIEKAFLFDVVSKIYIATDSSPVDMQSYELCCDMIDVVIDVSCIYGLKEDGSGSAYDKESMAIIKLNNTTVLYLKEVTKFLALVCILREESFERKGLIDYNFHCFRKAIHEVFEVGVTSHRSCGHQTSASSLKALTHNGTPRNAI
Chain of UniProt Q5TA31 (Q5TA31 whole entry, looked up): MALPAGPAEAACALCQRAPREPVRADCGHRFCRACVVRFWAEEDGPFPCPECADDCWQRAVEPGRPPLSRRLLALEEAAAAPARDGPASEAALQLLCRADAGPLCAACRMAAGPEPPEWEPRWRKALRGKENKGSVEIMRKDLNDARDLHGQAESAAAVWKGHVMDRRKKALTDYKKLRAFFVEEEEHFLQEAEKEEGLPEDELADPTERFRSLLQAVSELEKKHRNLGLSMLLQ
Chain of UniProt Q5VZM2 (Q5VZM2 whole entry, looked up): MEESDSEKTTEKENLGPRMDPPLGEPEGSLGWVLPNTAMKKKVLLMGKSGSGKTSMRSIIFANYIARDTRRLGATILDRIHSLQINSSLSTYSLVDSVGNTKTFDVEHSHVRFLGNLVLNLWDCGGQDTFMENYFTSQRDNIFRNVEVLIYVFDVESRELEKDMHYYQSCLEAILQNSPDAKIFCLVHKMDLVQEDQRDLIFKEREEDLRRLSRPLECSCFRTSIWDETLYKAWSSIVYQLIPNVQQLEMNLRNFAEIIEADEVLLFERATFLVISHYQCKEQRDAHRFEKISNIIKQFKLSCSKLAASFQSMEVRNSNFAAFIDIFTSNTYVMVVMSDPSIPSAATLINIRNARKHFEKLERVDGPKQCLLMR
Chain of UniProt Q86TU7 (Q86TU7 whole entry, looked up): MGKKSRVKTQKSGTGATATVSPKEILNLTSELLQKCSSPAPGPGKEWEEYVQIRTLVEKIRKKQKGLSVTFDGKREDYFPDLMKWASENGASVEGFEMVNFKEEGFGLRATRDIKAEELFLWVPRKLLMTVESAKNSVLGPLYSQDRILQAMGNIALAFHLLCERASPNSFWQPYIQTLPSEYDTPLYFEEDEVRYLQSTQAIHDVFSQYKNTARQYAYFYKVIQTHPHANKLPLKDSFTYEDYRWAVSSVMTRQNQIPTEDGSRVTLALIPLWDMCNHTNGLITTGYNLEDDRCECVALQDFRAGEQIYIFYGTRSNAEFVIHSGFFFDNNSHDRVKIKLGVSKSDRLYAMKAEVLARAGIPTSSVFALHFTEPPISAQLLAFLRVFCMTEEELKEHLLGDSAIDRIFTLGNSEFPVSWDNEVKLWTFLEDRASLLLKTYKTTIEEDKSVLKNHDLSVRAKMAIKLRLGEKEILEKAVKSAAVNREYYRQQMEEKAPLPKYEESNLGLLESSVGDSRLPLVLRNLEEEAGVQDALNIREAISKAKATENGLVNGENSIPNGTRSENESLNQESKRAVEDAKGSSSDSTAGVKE
Chain of UniProt Q9BUV8 (Q9BUV8 whole entry, looked up): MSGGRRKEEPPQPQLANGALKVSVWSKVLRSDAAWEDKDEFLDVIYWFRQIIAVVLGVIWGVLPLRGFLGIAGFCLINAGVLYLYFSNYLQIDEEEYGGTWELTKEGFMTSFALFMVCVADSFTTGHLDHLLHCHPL
Chain of UniProt Q99590 (Q99590 whole entry, looked up): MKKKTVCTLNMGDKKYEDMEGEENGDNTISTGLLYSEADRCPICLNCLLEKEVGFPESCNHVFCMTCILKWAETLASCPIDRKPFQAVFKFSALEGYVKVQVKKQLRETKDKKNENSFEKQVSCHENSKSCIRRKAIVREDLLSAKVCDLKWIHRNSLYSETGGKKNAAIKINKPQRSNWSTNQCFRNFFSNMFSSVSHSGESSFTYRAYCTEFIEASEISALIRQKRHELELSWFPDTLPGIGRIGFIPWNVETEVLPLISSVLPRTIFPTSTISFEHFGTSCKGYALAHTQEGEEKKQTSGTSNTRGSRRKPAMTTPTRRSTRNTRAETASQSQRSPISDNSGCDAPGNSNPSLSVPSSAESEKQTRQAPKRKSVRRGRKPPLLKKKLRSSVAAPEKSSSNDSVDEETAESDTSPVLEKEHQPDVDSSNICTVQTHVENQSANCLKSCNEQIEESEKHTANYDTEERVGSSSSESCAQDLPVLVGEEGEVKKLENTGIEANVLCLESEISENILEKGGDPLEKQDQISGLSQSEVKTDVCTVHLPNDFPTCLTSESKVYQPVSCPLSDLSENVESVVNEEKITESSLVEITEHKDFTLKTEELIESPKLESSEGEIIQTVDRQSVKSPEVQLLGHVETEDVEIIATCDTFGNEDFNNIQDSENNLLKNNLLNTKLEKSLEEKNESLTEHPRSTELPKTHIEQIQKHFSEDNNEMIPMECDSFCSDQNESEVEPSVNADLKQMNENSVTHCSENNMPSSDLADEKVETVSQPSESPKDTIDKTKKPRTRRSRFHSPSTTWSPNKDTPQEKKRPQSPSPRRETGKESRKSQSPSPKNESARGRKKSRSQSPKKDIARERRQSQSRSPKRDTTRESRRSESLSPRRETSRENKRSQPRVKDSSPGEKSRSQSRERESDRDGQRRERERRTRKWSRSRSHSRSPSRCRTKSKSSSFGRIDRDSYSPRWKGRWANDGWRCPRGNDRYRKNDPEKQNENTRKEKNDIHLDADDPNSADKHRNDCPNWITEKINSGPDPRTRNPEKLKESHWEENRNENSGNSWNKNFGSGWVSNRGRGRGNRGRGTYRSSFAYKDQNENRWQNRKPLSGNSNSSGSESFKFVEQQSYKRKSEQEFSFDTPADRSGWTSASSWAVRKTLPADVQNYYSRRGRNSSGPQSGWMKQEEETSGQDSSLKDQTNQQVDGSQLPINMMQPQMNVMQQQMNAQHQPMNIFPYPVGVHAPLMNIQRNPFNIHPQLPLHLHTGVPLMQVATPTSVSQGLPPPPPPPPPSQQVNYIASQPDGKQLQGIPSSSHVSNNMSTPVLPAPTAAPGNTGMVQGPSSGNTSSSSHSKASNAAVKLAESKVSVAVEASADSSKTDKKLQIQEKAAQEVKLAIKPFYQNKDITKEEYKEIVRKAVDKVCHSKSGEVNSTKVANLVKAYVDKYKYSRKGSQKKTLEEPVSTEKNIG
Chain of UniProt Q96D15 (Q96D15 whole entry, looked up): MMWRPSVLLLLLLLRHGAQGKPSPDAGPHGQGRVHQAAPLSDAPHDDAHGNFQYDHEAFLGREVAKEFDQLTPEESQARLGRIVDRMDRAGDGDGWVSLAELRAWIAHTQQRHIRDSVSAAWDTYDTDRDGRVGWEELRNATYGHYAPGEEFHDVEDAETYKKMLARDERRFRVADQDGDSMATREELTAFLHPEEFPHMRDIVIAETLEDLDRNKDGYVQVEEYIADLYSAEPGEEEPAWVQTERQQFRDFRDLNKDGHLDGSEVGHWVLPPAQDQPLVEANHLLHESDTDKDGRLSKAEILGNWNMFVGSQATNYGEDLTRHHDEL
Chain of UniProt Q8N0T1 (Q8N0T1 whole entry, looked up): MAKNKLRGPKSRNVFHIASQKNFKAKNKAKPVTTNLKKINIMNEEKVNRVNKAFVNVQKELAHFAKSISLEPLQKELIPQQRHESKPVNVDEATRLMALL

Compound in the assay: c1ccc([C@@H]2C[C@H]2NC2CCNCC2)cc1
The assay can be described thus: log2 fold change, soluble protein after heating vs DMSO (PISA); higher = thermal stabilisation; K562 cells, 10 uM, 30 min; active = over 0.2 and 3.5 SD of the protein, either way, in both replicates (recomputed). In outline:
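Soluble protein was quantified by TMTpro 16plex LC-MS/MS after channel sums were equalised. It was obtained as the supernatant after 21,000xg for 90 min from pooled aliquots of K562 cells (2×10^6 cells/mL, 10 μM compound, 30 min) heated for 3 min across 48°C-58°C and extracted in PBS with 0.5% NP-40 at 4°C. Thermal stability values are relative to control samples and come from duplicates. They are given as log2 fold changes.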
For RRAGB (UniProt Q5VZM2), the log2 fold change was 0.02.
As to RIOK2 (UniProt Q9BVS4), the log2 fold change was -0.009.
Regarding RCOR3 isoform 3 (UniProt Q9P2K3), the log2 fold change was 1.27 (active).
Then RAC1 (UniProt P63000), with 0.033; and SEH1L isoform 1 (UniProt Q96EE3), with 0.017; and RAB3D (UniProt O95716), with 0.201.
Then RBM25 (UniProt P49756), with 0.112; and RHOXF2 (UniProt Q9BQY4), with 0.057.
The result for RPS13 (UniProt P62277) reads 0.
Turning to SENP6 (UniProt Q9GZR1), the log2 fold change is 0.056.
For the target RCN3 (UniProt Q96D15), the log2 fold change was 0.023.
The result for SAFB2 (UniProt Q14151) reads 0; that for RMC1 (UniProt Q96DM3), 0.063; that for RPS16 (UniProt P62249), -0.003.
Consider RAPGEF4 (UniProt Q8WZA2), for which the log2 fold change is -0.176.
As to RNF187 (UniProt Q5TA31), the log2 fold change is -0.033.
The result for SCCPDH (UniProt Q8NBX0) reads -0.059.
The result for RBM8A (UniProt Q9Y5S9) reads 0.045.
Regarding RAB5IF isoform 5 (UniProt Q9BUV8), the log2 fold change was 0.028.
With RNPS1 (UniProt Q15287), the log2 fold change was 0.061.
In the case of RPS6KA2 isoform 2 (UniProt Q15349), the log2 fold change is -0.02.
As to RTN4IP1 (UniProt Q8WWV3), the log2 fold change was -0.108.
With RRAGC (UniProt Q9HB90), the log2 fold change is 0.009.
The result for RAB3IL1 (UniProt E9PK89) reads -0.136.
As for SCAF11 (UniProt Q99590), the log2 fold change is 0.016.
Turning to RPS27A (UniProt P62979), the log2 fold change is -0.025.
Then RBM39 (UniProt Q14498), with 0.158; and RBIS (UniProt Q8N0T1), with 0; and RPS3 (UniProt P23396), with 0.015.
SHROOM2 (UniProt Q13796): the log2 fold change was -0.072.
For the target SIRT2 (UniProt Q8IXJ6), the log2 fold change is -0.016.
For ROR2 (UniProt Q01974), the log2 fold change is -0.035.
As for RUFY1 (UniProt Q96T51), the log2 fold change was -0.028.
Then REEP4 (UniProt Q9H6H4), with 0.003; and RPS14 (UniProt P62263), with -0.036.
Then SETD3 (UniProt Q86TU7), with -0.005; and SCG3 (UniProt Q8WXD2), with 0.051.
